Results: PubChem BioAssay (NCI)
Compounds without any hit were thinned out: in the full panel of roughly 83,000, 20% have a hit.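 Activity criterion: percent growth below 10, measured after cells in 96-well plates were exposed to a single compound concentration for 48 hours.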 Calls of active or inactive are those of the source.

Experiments:
Assay in all cases: NCI-60 one-dose screen, 48 h (100 = growth as untreated, 0 = no growth, -100 = all killed)
Settings in all cases: 10 µM unless noted
NCI-H23 lung = tested on: NCI-H23 lung
NCI-H226 lung = tested on: NCI-H226 lung
NCI-H322M lung = tested on: NCI-H322M lung
HOP-62 NSCLC = tested on: HOP-62 NSCLC
NCI-H460 lung = tested on: NCI-H460 lung
HOP-92 NSCLC = tested on: HOP-92 NSCLC
NCI-H522 lung = tested on: NCI-H522 lung
A549/ATCC NSCLC = tested on: A549/ATCC NSCLC
786-0 renal = tested on: 786-0 renal
COLO 205 colon = tested on: COLO 205 colon
DU-145 prostate = tested on: DU-145 prostate
K-562 leukemia = tested on: K-562 leukemia
MALME-3M melanoma = tested on: MALME-3M melanoma
MDA-MB-231 breast = tested on: MDA-MB-231 breast
RXF 393 renal = tested on: RXF 393 renal
SF-268 CNS = tested on: SF-268 CNS
SF-295 CNS = tested on: SF-295 CNS
SF-539 CNS = tested on: SF-539 CNS
UACC-257 melanoma = tested on: UACC-257 melanoma
M14 melanoma = tested on: M14 melanoma

Measured: growth

C=C(C)[C@@H]1CC[C@]2(C(=O)OCCOCCOCC[P+](c3ccccc3)(c3ccccc3)c3ccccc3)CC[C@]3(C)[C@H](CC[C@@H]4[C@@]5(C)CC[C@H](OC(C)=O)C(C)(C)[C@@H]5CC[C@]43C)[C@@H]12
active: NCI-H23 lung -84.6% | NCI-H226 lung -85.3% | NCI-H322M lung -93.8% | HOP-62 NSCLC -84.9% | NCI-H460 lung -80.5% | HOP-92 NSCLC -87.3% | NCI-H522 lung -75.2% | A549/ATCC NSCLC -88.3% | 786-0 renal -91.6% | COLO 205 colon -75.7% | DU-145 prostate -91.1% | K-562 leukemia -74.3% | MALME-3M melanoma -85.1% | MDA-MB-231 breast -91.3% | RXF 393 renal -90.4% | SF-268 CNS -74.7% | SF-295 CNS -92% | SF-539 CNS -90.9% | UACC-257 melanoma -83.4% | M14 melanoma -83.1%

COc1cc(-c2csc(NC(=O)Nc3ccc(C(F)(F)F)cc3)n2)cc(OC)c1OC
inactive: NCI-H322M lung 33.5% | DU-145 prostate 20.8% | SF-268 CNS 29.1% | SF-539 CNS 16%
active: NCI-H23 lung 2.62% | NCI-H226 lung 0.0527% | HOP-62 NSCLC 9.05% | NCI-H460 lung 4.98% | HOP-92 NSCLC -24.5% | NCI-H522 lung -25% | A549/ATCC NSCLC 5.16% | 786-0 renal -10% | COLO 205 colon -44.4% | K-562 leukemia 7.21% | MALME-3M melanoma -12.1% | MDA-MB-231 breast -14.3% | RXF 393 renal -4.21% | SF-295 CNS -12.4% | UACC-257 melanoma -18.1% | M14 melanoma 5.54%

Cc1nccc2c3ccc(OCc4cn(-c5ccccc5)nn4)cc3n(CCCc3ccccc3)c12
inactive: NCI-H23 lung 80.8% | NCI-H226 lung 85.7% | NCI-H322M lung 75.6% | HOP-62 NSCLC 78.2% | NCI-H460 lung 59.2% | HOP-92 NSCLC 57.3% | NCI-H522 lung 57.5% | A549/ATCC NSCLC 52.2% | 786-0 renal 80% | COLO 205 colon 50.7% | DU-145 prostate 88.6% | K-562 leukemia 36.5% | MALME-3M melanoma 90.4% | MDA-MB-231 breast 79.6% | RXF 393 renal 69.7% | SF-268 CNS 88.3% | SF-295 CNS 74.8% | SF-539 CNS 78.2% | UACC-257 melanoma 55.9% | M14 melanoma 83.3%

O=C(NC[C@H](O)CN1CCc2ccccc2C1)c1cc(NC2COC2)ncn1
inactive: NCI-H23 lung 99.7% | NCI-H226 lung 108% | NCI-H322M lung 93.6% | HOP-62 NSCLC 92.8% | NCI-H460 lung 97.8% | HOP-92 NSCLC 112% | NCI-H522 lung 92% | A549/ATCC NSCLC 93.4% | 786-0 renal 92% | COLO 205 colon 92.4% | DU-145 prostate 103% | K-562 leukemia 108% | MALME-3M melanoma 93.3% | MDA-MB-231 breast 94.6% | RXF 393 renal 114% | SF-268 CNS 86% | SF-295 CNS 97.7% | SF-539 CNS 97.4% | UACC-257 melanoma 116% | M14 melanoma 92.4%

OCCNc1nc(NCCO)nc(Nc2ccc(C3=NN(c4cc(Cl)cc(Cl)c4)C(c4ccccc4)C3)cc2)n1 (stereo not given)
inactive: NCI-H23 lung 50.1% | NCI-H226 lung 96.2% | NCI-H322M lung 57.6% | HOP-62 NSCLC 29.1% | NCI-H460 lung 23.7% | HOP-92 NSCLC 72.1% | NCI-H522 lung 48.1% | A549/ATCC NSCLC 35.9% | 786-0 renal 40.3% | COLO 205 colon 34.4% | DU-145 prostate 45.8% | K-562 leukemia 18.4% | MALME-3M melanoma 59.2% | MDA-MB-231 breast 42.1% | RXF 393 renal 11% | SF-268 CNS 50.8% | SF-295 CNS 10% | SF-539 CNS 38% | UACC-257 melanoma 91.2% | M14 melanoma 46.2%

O=C(Nc1nc2ccc(C(F)(F)F)cc2s1)c1cc(Cl)ccc1O
inactive: NCI-H322M lung 10.6% | A549/ATCC NSCLC 11.3% | DU-145 prostate 25.9% | SF-268 CNS 19.5% | SF-539 CNS 14.6% | M14 melanoma 15.1%
active: NCI-H23 lung -12% | NCI-H226 lung 5.73% | HOP-62 NSCLC 4.72% | NCI-H460 lung 4.41% | HOP-92 NSCLC -12.3% | NCI-H522 lung -15.1% | 786-0 renal 9.95% | COLO 205 colon -57.3% | K-562 leukemia 5.73% | MALME-3M melanoma -16.6% | MDA-MB-231 breast -10.5% | RXF 393 renal -2.8% | SF-295 CNS -31.2% | UACC-257 melanoma -8.55%

CC(C)(C)c1ccc(O)c(Cc2cc(C(C)(C)C)ccc2O)c1
active: HOP-92 NSCLC -39.4%
inactive: NCI-H23 lung 94.7% | NCI-H226 lung 89.9% | NCI-H322M lung 102% | HOP-62 NSCLC 85.9% | NCI-H460 lung 104% | NCI-H522 lung 87% | A549/ATCC NSCLC 92.4% | 786-0 renal 94.2% | COLO 205 colon 110% | DU-145 prostate 105% | K-562 leukemia 87.1% | MALME-3M melanoma 104% | MDA-MB-231 breast 88.1% | RXF 393 renal 101% | SF-268 CNS 93.1% | SF-295 CNS 109% | SF-539 CNS 108% | UACC-257 melanoma 86.6% | M14 melanoma 92.3%

C=CCn1c(SCC(=O)Nc2ccc(C(=O)/C=C/c3cc(OC)c(OC)c(OC)c3)cc2)nnc1-c1ccccc1
inactive: NCI-H23 lung 93% | NCI-H226 lung 88.5% | NCI-H322M lung 104% | HOP-62 NSCLC 117% | NCI-H460 lung 89.8% | HOP-92 NSCLC 150% | NCI-H522 lung 82.8% | A549/ATCC NSCLC 85.1% | 786-0 renal 93.1% | COLO 205 colon 101% | DU-145 prostate 76.7% | K-562 leukemia 48.9% | MALME-3M melanoma 91% | MDA-MB-231 breast 98.9% | RXF 393 renal 97.8% | SF-268 CNS 93.5% | SF-295 CNS 92.6% | SF-539 CNS 96.2% | UACC-257 melanoma 81.4% | M14 melanoma 86.9%
